Screening data from PubChem.
PfHsp90 set2 = reduces growth (ATP signal) of yeast expressing P. falciparum Hsp90; S. cerevisiae expressing PfHsp90, BacTiter-Glo ATP, 48 h; yeast lacking PDR1 and PDR3 efflux regulators; inhibition, % at 9.4 µM; 310,000 compounds, 0.32% hits;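 active = every replicate shows inhibition above about 80%, whatever the replicate mean, limit read from the data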
NLRP3 yeast inh = inhibitors of NALP3 inflammasome in yeast; Yeast reconstituted NLRP3/ASC/caspase-1, beta-gal luminescence, 24 h; inhibition, % at 10 µM; 330,000 compounds, 0.39% hits; AID 2825;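 active = inhibition of 50% or more; inactive = inhibition below 50%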
tim23-1 inh = inhibits growth of tim23-1 mutant yeast; 330,000 compounds, 1.3% hits; inhibition, % at 20 µM; S. cerevisiae tim23-1 growth, BacTiter-Glo luminescence, 24 h;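 active = growth inhibition of the mutant yeast at or above 50%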;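 note: temperature-sensitive mutant grown at 25 °C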
TIM10 inh = growth inhibitors of TIM10 yeast strain. 330,000 compounds, 1.4% hits. S. cerevisiae TIM10 strain growth, BacTiter-Glo luminescence, 24 h. AID 463195. inhibition, % at 10 µM;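 active = inhibition of 40% or more at the single tested concentration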;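 note: wild-type TIM10 isogenic control strain grown at permissive 25 °C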
tim10-1 inh = growth inhibitors of tim10-1 mutant yeast; S. cerevisiae tim10-1 ts strain growth, BacTiter-Glo, 24 h; inhibition, % at 20 µM; 330,000 compounds, 2.2% hits;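 active = inhibition of at least 40%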;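 note: mutant grown at 25 °C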
tim10-1 conf = tim10-1 yeast growth inhibition, confirmed | shares compounds with tim10-1 inh | S. cerevisiae tim10-1 ts strain growth, BacTiter-Glo, 24 h | inhibition, % at 20 µM | 7,400 compounds, 56% hits;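 active = inhibition of yeast growth at or above a set limit in either of two repeat tests at 20 µM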;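 note: tim10-1 mutant grown at permissive 25 °C to find synthetic lethal compounds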
TIM10 conf = confirmation of TIM10 yeast growth inhibitors; inhibition, % at 10 µM; 4,600 compounds, 63% hits; S. cerevisiae tim10 strain growth, BacTiter-Glo luminescence, 24 h; shares compounds with TIM10 inh;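 active = inhibition of yeast growth at or above a set limit in either of two replicates at 10 µM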; note: this counterscreen used the strain with wild-type TIM10
Each line names hits and unclear results; the compound was inactive in the other large screens (follow-up assays come after a bar, where shown). Compounds with a hit are over-represented: about 3.7% of the library has one in this group of screens.

NC(=S)Nc1cccc2cc3ccccc3cc12	TIM10 inh 40.3, tim10-1 inh 40.4 | tim10-1 conf inactive | TIM10 conf 31.7
Cc1ccc(-n2nnnc2SCC(=O)c2c(N)n(C3CC3)c(=O)[nH]c2=O)c(C)c1	none
Oc1ccc(-c2nnc(-c3ccc(O)cc3)nn2)cc1	none (no result: PfHsp90 set2)
O=S(=O)(NCCNc1ncc(C(F)(F)F)cc1Cl)C(F)(F)F	TIM10 inh 45, tim10-1 inh 55 | tim10-1 conf 46 | TIM10 conf inactive
O=C(Nc1ccc(Cl)cc1Cl)c1cccc(N2C(=O)C=CC2=O)c1	PfHsp90 set2 107.4, TIM10 inh 94.9, tim10-1 inh 59.2 | tim10-1 conf 96.2 | TIM10 conf 99.8
CCc1c(C)nc2cc(-c3ccc(OC)c(OC)c3)nn2c1N1CCCC1	TIM10 inh 41.6, tim10-1 inh 41.3 | tim10-1 conf inactive | TIM10 conf inactive
O=C(O)c1ccc(NCc2cccs2)cc1	none
CCOC(=O)C(=Cc1ccc(-n2ccnc2)cc1)C(=O)OCC	TIM10 inh 64, tim10-1 inh 73 | tim10-1 conf 74 | TIM10 conf 69
C=C1C(=O)C=C2CN(C(=O)c3ccccc3)[C@@](Cc3ccc(F)cc3)(C(=O)OC)[C@@H]12	TIM10 inh 48, tim10-1 inh 61 | tim10-1 conf 52 | TIM10 conf 51
CCN1C(=O)/C(=C/N(C(C)=O)c2ccccc2)N(c2ccccc2)C1=S	TIM10 inh 50, tim10-1 inh 45 | tim10-1 conf 42 | TIM10 conf inactive
COc1ccc(S(=O)(=O)N2CCOC23CCN(S(=O)(=O)c2ccc(F)cc2)CC3)cc1	tim10-1 inh 47 | tim10-1 conf inactive
Cc1cccc2c1[nH]c1nc(N/N=C\c3ccco3)nnc12	none (no result: PfHsp90 set2)
Cn1c(N)c(C(C[N+](=O)[O-])c2ccccc2Cl)c(=O)n(C)c1=O (stereo unspecified)	none
Cc1cc(N2C(=O)C=CC2=O)c([N+](=O)[O-])cc1C	PfHsp90 set2 117, TIM10 inh 83, tim10-1 inh 95 | tim10-1 conf 93 | TIM10 conf 95
CCOc1ccc(NS(=O)(=O)c2ccc(C(=O)N3CC(C)OC(C)C3)cc2)cc1 (stereo unspecified)	none
Cc1ccc(S(=O)(=O)NCC(=O)OCC(=O)Nc2cccc(S(=O)(=O)N3CCOCC3)c2)cc1	none
COc1ccc(C(=O)O/N=C(\N)c2ccncc2)cc1OC	none
CS(=O)(=O)N(CC(=O)N1CCCC1)c1cccc(F)c1	none
O=C(CC(Nc1ccccc1)C(=O)O)c1ccccc1 (stereo unspecified)	none
O=[N+]([O-])c1ccccc1C1Nc2cccc3cccc(c23)N1	TIM10 inh 57.0, tim10-1 inh 85.0 | tim10-1 conf 76.2 | TIM10 conf 68.5
BrC(=C\c1ccccc1)/C=N/Nc1nc2ccccc2[nH]1	tim10-1 inh 54.3 | tim10-1 conf 32.4
O=C1C(Cl)=C(Nc2ccc(O)cc2)C(=O)c2ccccc21	TIM10 inh 44.9, tim10-1 inh 48.9 | tim10-1 conf 44.6 | TIM10 conf 51.5
O=C(O)Cc1ccc(N=Cc2c(O)ccc3ccccc23)cc1	none
c1ccc(-c2csc(N3CCN(c4ccccn4)CC3)n2)cc1	none
CC(C)OCCCn1c(=O)c2ccccc2n2c(CCC(=O)N3CCN(c4ccccn4)CC3)nnc12	none
O=C(/C=C/c1cccs1)c1cc(F)ccc1OC(=O)N1CCOCC1	TIM10 inh 53.9, tim10-1 inh 52.7 | tim10-1 conf 54.8 | TIM10 conf inactive
Cc1ccc([N+](=O)[O-])c(OCCN2C(=O)NC(C)(C)C2=O)c1	none
CC(C)(C)C1=CC(=O)C(=O)C(C(C)(C)C)=C1	PfHsp90 set2 103.5, TIM10 inh 40.1, tim10-1 inh 47.2 | tim10-1 conf 38.8 | TIM10 conf inactive
CCc1ccc(/C=C2/C(=O)N(c3ccccc3)C(=S)N2CC(=O)OC)s1	none
Cc1c(C(=O)N2CCN(C(c3ccccc3)c3ccccc3)CC2)oc2ccccc12	none (no result: PfHsp90 set2)
O=C(CSCc1ccc(Br)cc1)N=Nc1c(O)[nH]c2ccccc12	TIM10 inh 43, tim10-1 inh 45 | tim10-1 conf 40 | TIM10 conf 34
COc1cccc(NC(=O)c2ccccc2F)c1	none
CCCOC(=O)CC1C(=O)NCCN1C(=O)OC(C)(C)C (stereo unspecified)	none
CCc1ccc(OCC2c3cc(OC)c(OC)cc3CCN2C(=S)NCCOC)cc1 (stereo unspecified)	none
CC(C)(C)c1ccc(CSc2nnc(-c3ccccn3)n2Cc2ccco2)cc1	TIM10 inh 45.0, tim10-1 inh 42.0 | tim10-1 conf 48.2 | TIM10 conf 37.8
CC(=O)Nc1ccc(N=Cc2c(O)ccc3ccccc23)cc1	none
O=C(NC12CC3CC(CC(C3)C1)C2)c1ccc(-c2cccc(Cl)c2)o1	TIM10 inh 46.7, tim10-1 inh 47.3 | tim10-1 conf 35.6 | TIM10 conf inactive
COc1ccc(C2(C)CC(=O)NC2=O)cc1 (stereo unspecified)	none
O=c1c2ccccc2nc(/C=C/c2ccc([N+](=O)[O-])o2)n1CCCO	TIM10 inh 58.8, tim10-1 inh 86.2 | tim10-1 conf 83.0 | TIM10 conf inactive
O=C1C2C(c3ccccc3)=NN(c3ccccc3)C2C(=O)N1c1ccccc1 (stereo unspecified)	TIM10 inh 59.2, tim10-1 inh 59.5 | tim10-1 conf 49.0 | TIM10 conf inactive
COc1ccc(O)c(/C=N/Nc2nc(C)cc(-c3ccccc3)n2)c1	TIM10 inh 41.9, tim10-1 inh 43.3 | tim10-1 conf 39.9 | TIM10 conf 46.8
O=C(c1ccco1)N1c2ccccc2Sc2ccccc21	none
Cc1cc(C(=O)Nc2ccc(S(=O)(=O)N3CCCC3)cc2)cs1	TIM10 inh 55.8, tim10-1 inh 43.8 | tim10-1 conf 40.1 | TIM10 conf 36.1
Cc1cc(C)cc(N(CC(=O)Nc2ccc(Br)cc2)S(=O)(=O)c2c(C)[nH]c(=O)[nH]c2=O)c1	none
CCOC(=O)c1sc(NC(=O)CCCn2nc([N+](=O)[O-])c(Cl)c2C)c(C(=O)OCC)c1C	none
CCc1nc(SCc2nc3ccccc3[nH]2)c2oc3ccccc3c2n1	tim10-1 inh 40.2 | tim10-1 conf inactive
Cc1cccc(NC(=S)NNC(=O)c2cccc([N+](=O)[O-])c2)c1	none
